Test results taken from the supplement of paper PMC8728848.
About 410 targets per protein were measured; listed, in parts, are those with the strongest signals and a random draw of the rest.

Tests used:
Experiment in all cases: glycan array binding signal (z-score within array); higher = stronger binding
Conditions in all cases: glycan notation: IUPAC condensed, linker removed; mutation: D229G
[1] = target: Fuc(a1-2)Gal(b1-3)GlcNAc(b1-2)Man(a1-3)[Fuc(a1-2)Gal(b1-3)GlcNAc(b1-2)Man(a1-6)]Man(b1-4)GlcNAc(b1-4)GlcNAc
Summary of the method: (§1)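 The binding signal is a Z-score computed within each array. Data were drawn from 3228 arrays in the Consortium for Functional Glycomics database, restricted to those with a known protein sequence. Scores were averaged over arrays of the same protein sequence at different concentrations or buffers, and over linkers, and negative values can be taken as non-binding.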

[2] = target: Fuc(a1-2)Gal(b1-3)GlcNAc(b1-3)GalNAc
Summary of the method: as §1

[3] = target: Fuc(a1-2)Gal(b1-3)GlcNAc(b1-3)[Gal(b1-4)GlcNAc(b1-6)]Gal(b1-4)Glc
Summary of the method: as §1

[4] = target: Fuc(a1-2)Gal(b1-4)GlcNAc
Summary of the method: as §1

[5] = target: Fuc(a1-2)Gal(b1-4)GlcNAc(b1-3)Gal(b1-4)GlcNAc(b1-3)Gal(b1-4)GlcNAc
Summary of the method: as §1

[6] = target: Fuc(a1-2)Gal(b1-4)[Fuc(a1-3)]GlcNAc(b1-3)Gal(b1-4)[Fuc(a1-3)]GlcNAc
Summary of the method: as §1

[7] = target: Fuc(a1-2)Gal3S(b1-4)GlcNAc
Summary of the method: as §1

[8] = target: Fuc(a1-2)Gal6S(b1-4)Glc
Summary of the method: as §1

[9] = target: Fuc(a1-2)[Gal(a1-3)]Gal(b1-3)GlcNAc(b1-2)Man(a1-3)[Fuc(a1-2)[Gal(a1-3)]Gal(b1-3)GlcNAc(b1-2)Man(a1-6)]Man(b1-4)GlcNAc(b1-4)GlcNAc
Summary of the method: as §1

[10] = target: Fuc(a1-2)[Gal(a1-3)]Gal(b1-3)GlcNAc(b1-6)GalNAc
Summary of the method: as §1

[11] = target: Fuc(a1-2)[Gal(a1-3)]Gal(b1-4)GlcNAc(b1-2)Man(a1-3)[Fuc(a1-2)[Gal(a1-3)]Gal(b1-4)GlcNAc(b1-2)Man(a1-6)]Man(b1-4)GlcNAc(b1-4)GlcNAc
Summary of the method: as §1

[12] = target: Fuc(a1-2)[Gal(a1-3)]Gal(b1-4)GlcNAc(b1-6)GalNAc
Summary of the method: as §1

[13] = target: Fuc(a1-2)[Gal(a1-3)]Gal(b1-4)[Fuc(a1-3)]GlcNAc(b1-3)GalNAc
Summary of the method: as §1

[14] = target: Fuc(a1-2)[GalNAc(a1-3)]Gal(b1-4)GlcNAc(b1-2)Man
Summary of the method: as §1

[15] = target: Fuc(a1-2)[GalNAc(a1-3)]Gal(b1-4)GlcNAc(b1-3)[Fuc(a1-2)[GalNAc(a1-3)]Gal(b1-4)GlcNAc(b1-6)]GalNAc
Summary of the method: as §1

[16] = target: Fuc(a1-2)[GalNAc(a1-3)]Gal(b1-4)[Fuc(a1-3)]GlcNAc(b1-3)GalNAc
Summary of the method: as §1

[17] = target: Fuc(a1-3)[Gal(b1-4)]GlcNAc(b1-3)Gal(b1-4)[Fuc(a1-3)]GlcNAc(b1-3)Gal(b1-4)[Fuc(a1-3)]GlcNAc
Summary of the method: as §1

[18] = target: Fuc(a1-3)[Gal3S(b1-4)]GlcNAc6S
Summary of the method: as §1

[19] = target: Gal(a1-3)Gal(b1-3)GlcNAc
Summary of the method: as §1

[20] = target: Gal(a1-3)Gal(b1-3)GlcNAc(b1-2)Man(a1-3)[Gal(a1-3)Gal(b1-3)GlcNAc(b1-2)Man(a1-6)]Man(b1-4)GlcNAc(b1-4)GlcNAc
Summary of the method: as §1

[21] = target: Gal(b1-2)Gal
Summary of the method: as §1

[22] = target: Gal(b1-3)Gal
Summary of the method: as §1

[23] = target: Gal(b1-3)GlcNAc(b1-3)Gal(b1-4)GlcNAc(b1-3)Gal(b1-4)GlcNAc(b1-2)[Gal(b1-3)GlcNAc(b1-3)Gal(b1-4)GlcNAc(b1-3)Gal(b1-4)GlcNAc(b1-6)]Man(a1-6)[Gal(b1-3)GlcNAc(b1-3)Gal(b1-4)GlcNAc(b1-3)Gal(b1-4)GlcNAc(b1-2)Man(a1-3)]Man(b1-4)GlcNAc(b1-4)[Fuc(a1-6)]GlcNAc
Summary of the method: as §1

[24] = target: Gal(b1-3)GlcNAc6S
Summary of the method: as §1

[25] = target: Gal(b1-3)[Fuc(a1-4)]GlcNAc(b1-2)Man(a1-3)[Gal(b1-3)[Fuc(a1-4)]GlcNAc(b1-2)Man(a1-6)]Man(b1-4)GlcNAc(b1-4)[Fuc(a1-6)]GlcNAc
Summary of the method: as §1

[26] = target: Gal(b1-4)GlcNAc(b1-2)[Gal(b1-4)GlcNAc(b1-4)]Man(a1-3)[Gal(b1-4)GlcNAc(b1-2)Man(a1-6)]Man(b1-4)GlcNAc(b1-4)GlcNAc
Summary of the method: as §1

[27] = target: Gal(b1-4)GlcNAc(b1-2)[Gal(b1-4)GlcNAc(b1-4)]Man(a1-3)[GlcNAc(b1-4)][Gal(b1-4)GlcNAc(b1-2)Man(a1-6)]Man(b1-4)GlcNAc(b1-4)GlcNAc
Summary of the method: as §1

[28] = target: Gal(b1-4)GlcNAc(b1-3)Gal(b1-3)GalNAc
Summary of the method: as §1

[29] = target: Gal(b1-4)GlcNAc(b1-3)Gal(b1-4)GlcNAc(b1-2)Man(a1-3)[Gal(b1-4)GlcNAc(b1-3)Gal(b1-4)GlcNAc(b1-2)Man(a1-6)]Man(b1-4)GlcNAc(b1-4)[Fuc(a1-6)]GlcNAc
Summary of the method: as §1

[30] = target: Gal(b1-4)GlcNAc(b1-3)Gal(b1-4)GlcNAc(b1-3)Gal(b1-4)GlcNAc(b1-3)Gal(b1-4)GlcNAc(b1-3)Gal(b1-4)GlcNAc(b1-2)[Gal(b1-4)GlcNAc(b1-3)Gal(b1-4)GlcNAc(b1-3)Gal(b1-4)GlcNAc(b1-3)Gal(b1-4)GlcNAc(b1-3)Gal(b1-4)GlcNAc(b1-6)]Man(a1-6)[Gal(b1-4)GlcNAc(b1-3)Gal(b1-4)GlcNAc(b1-3)Gal(b1-4)GlcNAc(b1-3)Gal(b1-4)GlcNAc(b1-3)Gal(b1-4)GlcNAc(b1-2)Man(a1-3)]Man(b1-4)GlcNAc(b1-4)[Fuc(a1-6)]GlcNAc
Summary of the method: as §1

[31] = target: Gal(b1-4)GlcNAc(b1-3)Gal(b1-4)GlcNAc(b1-3)[Gal(b1-4)GlcNAc(b1-3)Gal(b1-4)GlcNAc(b1-6)]GalNAc
Summary of the method: as §1

B1: Epa1-NP-mutant-D229G (Candida glabrata), Q6VBJ0 (protein)
chain: MILNPALFLNKCVCIYTTLILLLLTNGGYATSSNDISLASKDPTTFPLGCSPDITTPKKGLSMELYSYDFRKKGSYPCWDAAYLDPNYPRTGYKSHRLLAKVDGVTGNINFYYHATKGCTPQLGHLPASYNYPKPLTMTNFTMLLYGYFRPKVTGFHTFTISADDLLFVNFGAGNAFDCCRRDSSADHFGNYQAYAIWGSKTAKDELTVHLDAGVYYPIRLFYNNREYGGALSFTFKTESNENTVSDFSEYFFSLDDTEEGCPGLISYDSSCASVKTSKIIGIDYHTETPNENLVPITKTIYHLGIPCTGTTTTPLCGSGFYDPLANKCVTINTSSTSSVTKTTSHTTSKEVSFHSSISSQKTLIPKSIPSPYGPIKSQSIPTEMETSSEISSSEYAFSDVISTPSHSPYTKKHSSLNSSSYTSTVIHSLTSYSISQGIFSTSLSEQNITSKSSTDKFSTATSMSNNITQSSIIISQFSTNNENYTTTSMHTSSDKISTETLNNSISTTTSILFSNSSTILKNNTTIISSDKDTHYHPVNPTIVCSTNKTEIICASITQPSISNSNNHWSSSVLKFNSTTVRSTLPSSAGSNETSINVPFSSSTESNTSTSSTSTSNSKMVRSTLPSSAGSNETSISVPFSSSTESNTSTSSTSTSNSKMVRSTLPSSAGSNETSINVPFSSSTESNTSTSSTSTSNSKTVRSTPFSSAGIIMTSLSQRNNKSASSYASSNSKCYNTADSCRKVHSTPSYLLTSSYTSEGVDYDCSLVSTKLKINDTNCVNNKHTTKSCLKTSVTTTIPTLEIKTARKSSSNTIGLHSYPTSSPNKSISSAPIIGYISSFKTIKTASPSYQTSDLTTITTITSLNNPGSTAVENTHESNDKSRKTSSNDISSKHSVIKETKDAVESSNKSHQTNTLKCSSIIIASSSHNSYESLGGTTLTLTLSKVYSPQNNDTLPFLEISEVNPSRTVLPESSKMMQYLTSTEERNKTARNTIATNIVSISTFHFEGEGNAIRMGYTQLLLMLIGIIVMNIGT
[1]
  glycan array binding signal (z-score): 1.63
[2]
  glycan array binding signal (z-score): 0.514
[3]
  glycan array binding signal (z-score): 1
[4]
  glycan array binding signal (z-score): 0.427
[5]
  glycan array binding signal (z-score): -0.455
[6]
  glycan array binding signal (z-score): -1.5
[7]
  glycan array binding signal (z-score): 1.12
[8]
  glycan array binding signal (z-score): -0.521
[9]
  glycan array binding signal (z-score): 0.17
[10]
  glycan array binding signal (z-score): 0.093
[11]
  glycan array binding signal (z-score): 2.01
[12]
  glycan array binding signal (z-score): -0.039
[13]
  glycan array binding signal (z-score): 2.93
[14]
  glycan array binding signal (z-score): -0.751
[15]
  glycan array binding signal (z-score): 0.092
[16]
  glycan array binding signal (z-score): -0.531
[17]
  glycan array binding signal (z-score): -0.559
[18]
  glycan array binding signal (z-score): 2.08
[19]
  glycan array binding signal (z-score): -0.137
[20]
  glycan array binding signal (z-score): 3.6
[21]
  glycan array binding signal (z-score): -1.18
[22]
  glycan array binding signal (z-score): -0.801
[23]
  glycan array binding signal (z-score): 2.48
[24]
  glycan array binding signal (z-score): 1.23
[25]
  glycan array binding signal (z-score): 2.15
[26]
  glycan array binding signal (z-score): -1.41
[27]
  glycan array binding signal (z-score): -0.683
[28]
  glycan array binding signal (z-score): 0.068
[29]
  glycan array binding signal (z-score): 0.671
[30]
  glycan array binding signal (z-score): 2.8
[31]
  glycan array binding signal (z-score): 2.55
